A word on the inhibition: it is the change of the read-out against control, counted positive when it falls.

The text below walks through data of PubChem BioAssay AID1063 (University of Pittsburgh Molecular Library Screening Center, 2008).

Hit rate of the full screen: of about 200,000 compounds, about 18,000 (9%) were called active. What follows is part of a selection rich in actives, with near analogues and random picks from the rest. A number with no mark means an inactive call. Rule as the data show it: active = inhibition above about 50%; inactive = the rest.

A short description of the test: antileishmanial activity against promastigotes – primary screen (AID 1063).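 Also: promastigotes grown with compound for 44 hours at 28 °C.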 Conditions: Leishmania major promastigotes, resazurin fluorescence viability; at 10 µM; hits give high values.
Turning to `O=C(NC1CCCCC1)C1CCCN(S(=O)(=O)c2ccc(Br)s2)C1` (centres undefined), the inhibition was 12.5%.
To `CCc1nnc(NC(=O)CCCSc2nc3ccccc3[nH]2)s1` belongs 12.7%.
In the case of `COc1cc2[nH]c(=O)n(CCC(=O)NC3CCN(Cc4ccccc4)CC3)c(=O)c2cc1OC`, the inhibition was -1.95%.
With `CNS(=O)(=O)c1ccc(NC(=O)C2CC(=O)N(c3ccc(Cl)cc3)C2)cc1` (centres undefined) the figure was 13.6%; with `COc1ccc(OCC(O)CNC(=O)Nc2ccc(Cl)cc2)cc1` (centres undefined), -4.73%; with `Cc1ccc(NCc2n[nH]c(=S)n2-c2ccccc2)cc1Cl`, -7.27%.
With `CCc1cccc(NC(=O)CCC(=O)O)c1` the figure was 52.3% (active); with `Cc1c(C(N)=O)sc2ncn(CCOc3ccccc3)c(=O)c12`, 15.6%; with `Cc1c(NC(=O)CCC2CCCCC2)cc(C(=O)N2CCOCC2)cc1[N+](=O)[O-]`, -3.89%.
With `COc1ccc(CNC(=O)C2CCN(S(C)(=O)=O)CC2)cc1` the figure was 7.6%; with `COc1ccc(NC(=O)/C(C#N)=C\c2cc(OC)c(OCc3ccc(C(=O)O)cc3)cc2Br)cc1`, 4.82%.
For `O=C(N/N=C/c1ccc([N+](=O)[O-])o1)c1cn(-c2ccccc2)nc1-c1ccc(F)cc1`, the inhibition is 63.2% (active).
For `Cc1cccc(N2C(=O)CC(SC(N)=Nc3ccccc3)C2=O)c1` (centres undefined), the inhibition was 45.7%.
On to `CCCNC(=O)NC(=O)COC(=O)CC(NC(N)=O)c1ccc(Cl)cc1` (centres undefined), for which the inhibition was 56.2% (active).
To `O=C(NCc1ccco1)c1nn2cccnc2c1Cl` belongs -2.79%; to `Cc1ccc(Cl)cc1NC(=S)N(CCN(C)C)Cc1cccs1`, 18.3%; to `COc1cc(N/C=C2\CC(=O)NC(C)=C2C#N)cc(OC)c1OC`, -6.28%.
As for `Cc1nn(CC(=O)NCc2ccccn2)c(C)c1[N+](=O)[O-]`, the inhibition was -2.73%.
With `Cc1cccc(C)c1NC(=O)CSc1ccc([N+](=O)[O-])cn1` the figure was -1.31%.
As for `CC1CN(S(=O)(=O)c2ccc(C(=O)Nc3sccc3C(N)=O)cc2)CC(C)O1` (centres undefined), the inhibition was 6.76%.
To `CCC(c1nnnn1Cc1ccco1)N(CCc1ccccc1)Cc1cc2ccc(OC)cc2[nH]c1=O` (centres undefined) belongs 85.7% (active); to `COc1ccc(/C=C(/NC(=O)c2ccc(C)cc2)c2nc3ccccc3[nH]2)cc1OC`, 16.1%; to `Cc1ccc(-c2noc(CCC(=O)Nc3ccccc3N3CCN(C)CC3)n2)cc1`, 57.9% (active).
To `NC(=O)COC(=O)c1cc(S(=O)(=O)N2CCN(c3ccccc3)CC2)ccc1Cl` belongs -1.75%; to `O=C(NNC1=NCCC1)c1cccc(S(=O)(=O)N2CCCCC2)c1`, -5.29%; to `Cc1ccc(C2NC(C(=O)O)CS2)cc1` (centres undefined), -9.29%.
With `COc1ccc(S(=O)(=O)N2CCCCC2)cc1Br` the figure was -0.43%.
Regarding `CCN1C(=O)/C(=c2\s/c(=C3\Sc4ccccc4N3C)c(=O)n2C)N(C)C1=S`, the inhibition is -4.84%.
To `COc1cc(C(=O)N2C(=O)c3cccc(N)c3C2=O)cc(OC)c1OC` belongs -3.21%.
Consider `Cc1cc(OCCCC(=O)NCCN2C(=O)S/C(=C\c3cccnc3)C2=O)ccc1Cl`, for which the inhibition was 42.1%.
As to `CN1CCN(C(=O)/C(=C\c2ccc3c(c2)OCO3)NC(=O)c2cccs2)CC1`, the inhibition is -8.78%.
Turning to `CN1CCN(CC(=O)Nc2cccc([N+](=O)[O-])c2)CC1`, the inhibition was -5.42%.
To `CCN(CC)CCOC(=O)c1ccc(NC(=O)CNC(=O)c2ccccc2)cc1` belongs -0.48%.
As for `Cc1cccc(N=C2NC(=O)/C(=C/c3cn(C)c4ccccc34)S2)c1`, the inhibition is 10.8%.
To `CCc1nnc(NC(=O)CSc2nc(SC)ns2)s1` belongs -6.1%; to `CC(C)CNC(=O)/C=C/C(=O)O`, 1.32%.
To `CC(C)OC(=O)CN1C(=O)C(=O)c2ccccc21` belongs 88% (active); to `Cc1cc(NC(=O)CN2C(=O)NC(CCc3ccccc3)C2=O)no1` (centres undefined), 4.06%.
With `O=C(CSc1nc2ccc(Nc3nc(N4CCOCC4)nc(N4CCOCC4)n3)cc2s1)NCc1ccco1`, the inhibition was 66% (active).
For the molecule `CCC(C)(C)NC(=O)CN(C(=O)CCC(=O)Nc1cc(C)ccn1)c1ccc2c(c1)OCCO2`, the inhibition was -0.92%.
With `O=C(Nc1ccc(Sc2ccc(Br)cc2)cc1)c1ccco1`, the inhibition is -2.45%.
With `CC1(C)CN(c2ccc(-c3ccnc4ncnn34)cc2)C1=O` the figure was 8.31%; with `COc1ccc(N2CCN(C(=S)Nc3ccc(S(N)(=O)=O)cc3)CC2)cc1`, -7.62%.
Regarding `Cc1[nH]c2ccccc2c1/C=C(/C#N)C(=O)NC(C)C`, the inhibition is 16.4%.
`CC(=O)Nc1ccc(-c2csc(NC=C3C(=O)OC(C)(C)OC3=O)n2)cc1`: the inhibition was 0.56%.
To `CC(C)(C)C(=O)N(Cc1ccccc1)c1ccccn1` belongs -4.68%.
To `C/C(CC1CC(C)(C)OC1=O)=N/Nc1nc(-c2ccccc2)cs1` (centres undefined) belongs 55.5% (active); to `Cc1cc(C)cc(NC(=O)Cn2cnc3c(nnn3Cc3ccc(F)cc3)c2=O)c1`, -2.51%; to `CCOC(=O)CN/C=C(\C#N)c1ccc(F)cc1`, -7.97%.
`CCc1nc2oc3ccccc3c(=O)c2c(=O)n1Cc1ccc(OC)cc1`: the inhibition is 8.88%.
For the molecule `COCc1c(C(=O)OCc2c(C)noc2C)oc2ccccc12`, the inhibition was -3.77%.
Turning to `COc1ccc(C(=O)Nc2sc(C)c(C)c2CN2CCOCC2)cc1`, the inhibition was -3.61%.
For `CCC1CCCCN1CCCNC(=O)Cn1nc(-c2ccccc2)ccc1=O` (centres undefined), the inhibition was -4.42%.
For `COc1cc(Cl)c(S(=O)(=O)n2cnc(C)c2)cc1Cl`, the inhibition was 2.35%.
To `COC(=O)C1=CN(Cc2ccc(OC)c(OC)c2)C=C(C(=O)OC)C1c1cccs1` belongs 100% (active).
To `O=C(Nc1ccc(S(=O)(=O)N2CCc3ccccc3C2)cc1)c1ccccc1` belongs -4.05%; to `COc1cc([N+](=O)[O-])ccc1NC(=S)N1CCN(c2ccccn2)CC1`, -4.39%; to `CCCCn1c(N)c(N2CCOCC2)c(=O)n(CC(=O)NCCc2ccccc2)c1=O`, 1.59%.
With `COc1cccc(CNC(=O)CCC2CCCN(Cc3ccc(OC(F)F)cc3)C2)c1` (centres undefined) the figure was 98.5% (active); with `Cn1nnnc1-c1cc(Cl)cc(Cl)c1`, 5.35%.
Turning to `Cc1cccc(NC(=O)N(Cc2cc3cc(C)cc(C)c3[nH]c2=O)CC2COCCO2)c1` (centres undefined), the inhibition is 37.5%.
With `Cn1ncc2c(NNC(=O)Cc3cccc4ccccc34)ncnc21` the figure was 61.6% (active).
On to `O=C(O)CSc1nnc(-c2ccc3c(c2)OCO3)n1-c1ccccc1`, for which the inhibition is -2.94%.
With `CCC(=O)Nc1nc2ccccc2n1Cc1ccccc1C`, the inhibition is 97.5% (active).
To `Cc1coc(C)c1C(=O)CC1(O)C(=O)N(C)c2ccc(Cl)cc21` (centres undefined) belongs 1.6%.
To `O=C(COc1ccccc1[N+](=O)[O-])NC1CC1` belongs -4.5%; to `COc1ccc(Nc2nc(Cl)nc(NCc3ccco3)n2)cc1`, 0.84%.
Turning to `COC(=O)c1c(NC(C)=O)sc(C(=O)Nc2ccccc2OC)c1C`, the inhibition was -6.26%.
To `Cc1cc([N+](=O)[O-])nn1CCCC(=O)Nc1cccnc1Cl` belongs -6.69%; to `Cc1ccc(O)c(CCc2ccccc2)n1`, 87.9% (active); to `CCCCNC(=O)Nc1c(C)cc(SC#N)cc1C`, -2.51%.
With `COc1ccccc1NC(=S)N1CCN(C(c2ccccc2)c2ccccc2)CC1` the figure was 65.1% (active).
Regarding `O=c1[nH]n(-c2ccc([N+](=O)[O-])cc2)c(=O)c2ccccc12`, the inhibition was -3.65%.
In the case of `Cc1ccc(-n2[nH]c(C)c(/C=N/N3C(=O)c4cccc5cccc(c45)C3=O)c2=O)cc1`, the inhibition was -6.15%.
Take `O=C(O)c1cccc(S(=O)(=O)Nc2ccc(O)cc2Sc2nc3ccccc3s2)c1`: the inhibition is 3.69%.
With `COc1ccc(NC(=O)Nc2ccc3nc(C)c(C)nc3c2)cc1` the figure was 6.7%.
Take `O=S(=O)(c1ccc(F)cc1)N1CCN(Cc2ccccc2C(F)(F)F)CC1`: the inhibition is 51.1% (active).
Take `CCN1CCCC1CNc1ncnc2c1[nH]c1ccc(F)cc12` (centres undefined): the inhibition was 78.6% (active).
As for `Clc1ccc(-c2csc(-c3ccncc3)n2)cc1`, the inhibition was 5.86%.
To `CN(c1ccc(OCC(=O)OCC(=O)Nc2cccc([N+](=O)[O-])c2)cc1)S(=O)(=O)c1ccc(F)cc1` belongs -5.95%; to `O=C(C(Cc1ccccc1)n1cccc1)N1CCN(C2CCCCC2)CC1` (centres undefined), 83% (active).
For `COCCN(C(=O)C(C)C)c1nnc(-c2ccc(C(C)(C)C)cc2)s1`, the inhibition is 8.79%.
With `CCOC(=O)C1=C(C)NC(=O)NC1c1ccccc1` (centres undefined), the inhibition is -1.3%.
On to `COC(=O)C(C)NC(=O)COc1ccc2ccccc2c1` (centres undefined), for which the inhibition was 9.52%.
With `O=C(CCCNS(=O)(=O)c1cccc2nsnc12)NCCN1CCN(c2ccccc2F)CC1`, the inhibition was -3.45%.
Take `C/C(=N\N)c1c(-c2ccccc2)c2cc(Br)ccc2[nH]c1=O`: the inhibition was -1.92%.
As for `COc1cccc2sc(NNC(=O)c3nc4ccccc4s3)nc12`, the inhibition is 48.5%.
As to `S=c1[nH]nc(Nc2ccccc2)s1`, the inhibition was -10.1%.
With `Cc1cc(C(=O)CSc2nc(N)cc(=O)[nH]2)c(C)n1-c1cccc(F)c1` the figure was 23.6%; with `COc1ccc(NC(=O)C(Br)C(C)C)cc1` (centres undefined), -2.81%; with `COc1cccc(-n2c(=S)sc3c(=O)n(-c4ccccc4OC)c(SCC4OCCO4)nc32)c1`, 19.1%.
With `Cc1cc(/C=C(/C#N)C(=O)Nc2ccc(Cl)cc2)c(C)n1-c1cccnc1` the figure was 56.9% (active).
To `CCCOc1ccc(C2C(C(=O)c3ccc(C)o3)=C(O)C(=O)N2CCCn2ccnc2)cc1` (centres undefined) belongs -8.78%.
With `COc1ccc(CNC2CCCCC2)cc1`, the inhibition was 72.3% (active).
